tim10-1 inh: growth inhibitors of tim10-1 mutant yeast, primary screen, luminescence, uHTS. AID 463190, 2010. S. cerevisiae tim10-1 ts strain growth, BacTiter-Glo, 24 h. 330,000 compounds, 2.2% hits. inhibition, % at 20 µM;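 active = inhibition of at least 40%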;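 note: mutant grown at 25 °C; 0% = DMSO wells with yeast and 100% = wells holding no yeast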
SUMO Mot1 rescue: yeast Mot1-301 growth rescue at high temperature, primary screen, SUMOylation pathway inhibitor project, S. cerevisiae, ATP luminescence, 38.5C; S. cerevisiae Mot1-301 growth rescue; percent above DMSO median, 100 means doubled; growth rescue, % at 18.8 µM; 320,000 compounds, 1% hits;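 active = every valid replicate shows activation above 250% relative to neutral control wells; inactive = the rest, any valid replicate at or below 250%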;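 note: OY570 slx delta 5 strain wells were the positive control but not used for scaling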
TIM10 inh: growth inhibitors of isogenic TIM10 control yeast, primary screen, counter-screen for tim10-1 yeast inhibitor project, luminescence, uHTS | S. cerevisiae TIM10 strain growth, BacTiter-Glo luminescence, 24 h | inhibition, % at 10 µM | 330,000 compounds, 1.4% hits | AID 463195, 2010;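 active = inhibition of 40% or more at the single tested concentration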;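 note: wild-type TIM10 isogenic control strain grown at permissive 25 °C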
PfHsp90 set2: growth inhibition of PfHsp90-expressing yeast, primary screen, antimalarial PfHsp90 inhibitor project, S. cerevisiae, BacTiter-Glo luminescence, single point, set 2 | BacTiter-Glo ATP, 48 h; yeast lacking PDR1 and PDR3 efflux regulators | inhibition, % at 9.4 µM | 310,000 compounds, 0.32% hits | AID 504621, 2011;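 active = every replicate shows inhibition above about 80%, whatever the replicate mean, limit read from the data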;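 note: 0% = DMSO neutral controls and 100% = 20 µM radicicol positive controls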
tim23-1 inh: growth inhibitors of tim23-1 mutant yeast, primary screen, luminescence, uHTS; S. cerevisiae tim23-1 growth, BacTiter-Glo luminescence, 24 h; inhibition, % at 20 µM; AID 463212, 2010; 330,000 compounds, 1.3% hits;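 active = growth inhibition of the mutant yeast at or above 50%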;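 note: temperature-sensitive mutant grown at 25 °C; plate controls were DMSO-treated mutant yeast for no effect and medium wells lacking yeast for full effect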
tim10 confirm: growth inhibitors of wild-type TIM10 yeast, confirmation, counter-screen for tim10-1 synthetic lethality project, single concentration, luminescence, S. cerevisiae; 4,600 compounds, 63% hits; S. cerevisiae tim10 strain growth, BacTiter-Glo luminescence, 24 h; AID 463215, 2010; shares compounds with TIM10 inh; inhibition, % at 10 µM;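 active = inhibition of yeast growth at or above a set limit in either of two replicates at 10 µM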;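 note: this counterscreen used the strain with wild-type TIM10; 0% = yeast with DMSO and 100% = medium wells lacking yeast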
Active calls of the source: *; · = not tested or not shown. Only some compounds are listed: those with a hit (about 4.4% of all), similar ones and a draw of the others.

SMILES	tim10-1 inh	SUMO Mot1 rescue	TIM10 inh	PfHsp90 set2	tim23-1 inh	tim10 confirm
COc1cccc(NC(=O)c2ccc(CN3CCN(c4ccccc4)CC3)cc2)c1	27	11	51*	-27	26	21
C=CCNC(=O)C12CCC(C)(C(=O)[C@H]1Br)C2(C)C (stereo partly specified)	12	12	42*	11	12	-20
O=C(Cc1cccs1)N(Cc1ccco1)C1(C(=O)NC2CCCCC2)CCCCC1	28	188	43*	-12	21	10
O=C(CCCOc1ccc(Cl)cc1Cl)N/N=C/c1ccccc1O	-1	-21	41*	16	39	40*
COc1ccc(NC(=O)COC(=O)CCC2CCCC2)c(OC)c1	-4	2	12	-7	12	·
CCOC(=O)Cc1csc(NC(=O)c2ccc3c(c2)OCO3)n1	-20	36	43*	·	-12	-3
Cc1nc2ccc(NC(=O)c3cccs3)cc2s1	18	2	46*	15	48	27
CC(=O)Nc1ccc(C(=O)N/N=C/c2cc(Br)cc(Br)c2O)cc1	34	11	52*	-1	11	31*
CN(Cc1ccc(Cl)cc1Cl)C(=O)CNC(=O)c1ccc2c(c1)OCO2	26	2	3	6	23	·
COc1ccc(NC(=O)c2ccc3c(c2)OCO3)cc1	13	7	16	-13	14	·
Nc1cccc(Nc2ccccc2)c1	-2	-15	-1	5	13	·
CCN1C(=O)CS/C1=N\S(=O)(=O)c1ccc(Cl)cc1	6	-19	7	·	16	·
C1=C[C@H]2CC[C@@H]1N(c1ccccc1)O2	11	·	-12	11	30	·
Cc1cccc(Cc2nc3ccccc3[nH]2)c1	·	·	·	-19	·	·
Cc1c(Cl)cccc1NC(=O)CCN1CCN(C)CC1	2	7	-7	27	6	·
O=C(Nc1cccc(O)c1)c1c(O)c2ccccc2[nH]c1=O	-4	2	6	-1	23	·
Cc1cccc(-n2c(C)c(-c3ccccc3)[nH]c2=S)c1	33	-10	43*	-20	44	38*
CC(C)CCOc1cccc(OCC(=O)Nc2ccncc2)c1	17	317*	56*	103*	37	50*
C=CCOC(=O)C1=C(C)NC(=S)NC1/C=C/c1ccccc1 (stereo unspecified)	29	-11	43*	-4	7	1
CCC(C)N(C(=O)COc1ccccc1C(=O)NCc1ccccc1)C1CCS(=O)(=O)C1 (stereo unspecified)	-4	-12	8	35	-1	·
O=C(Nc1ccc(C(O)(C(F)(F)F)C(F)(F)F)cc1)c1ccc(Cl)c([N+](=O)[O-])c1	38	-16	59*	13	30	2
COc1cc(NC(=O)CSc2nc3ccccc3n2-c2ccccc2)c(C)cc1[N+](=O)[O-]	-10	16	-37	17	-7	·
O=[N+]([O-])c1ccc(O)c(C2=NNC(c3ccccc3F)C2)c1 (stereo unspecified)	36	-10	50*	-56	43	57*
O=C(O)CCC(=O)Nc1cccc(C(=O)Nc2cccc(Cl)c2)c1	-2	-2	-1	-10	8	·
COc1cc(OC)cc(-c2nc3ccccc3c(=O)n2OC(=O)c2ccc(C)c(C)c2)c1	37	-16	50*	10	49	25
SMILES	tim10-1 inh	SUMO Mot1 rescue	TIM10 inh	PfHsp90 set2	tim23-1 inh	tim10 confirm
NC(=O)N/N=C\c1cc(Br)ccc1O	3	22	-6	-7	3	·
CCOC(=O)c1cn2nc(SCc3ccccc3)nc2nc1C	-12	-1	0	-11	21	·
COc1ccc(/C=N/Nc2nc(Nc3ccccc3)nc(N3CCCCC3)n2)c(OC)c1	30	-6	41*	4	25	-32
Cc1ccc(N2CN(S(=O)(=O)c3cccc([N+](=O)[O-])c3)c3nc4ccccc4nc32)cc1	20	255	-8	2	7	·
Cc1ccc(S(=O)(=O)n2nc(OC(=O)c3cccs3)cc2N)cc1	34	11	47*	-14	37	18
CN(C)c1ccc(N=Cc2nc(-c3ccccc3)oc2OC(=O)c2cccc(Br)c2)cc1	12	61	5	-18	17	·
CCCCC(=O)NC(=S)Nc1ccccc1N1CCCCC1	37	9	44*	-30	44	-33
O=C(OCC(=O)N1CCC(c2ccccc2)=N1)c1ccc(Cl)s1	12	3	13	-2	39	·
O=C(Nc1ccc2oc(-c3ccccc3)nc2c1)c1ccccc1F	13	-1	65*	-3	26	54*
CC1CCN(c2nc(N(C)c3ccccc3)nc(N)c2[N+](=O)[O-])CC1	-13	-14	6	-5	32	·
O=C(COc1cccnc1[N+](=O)[O-])NCc1ccc(F)cc1	29	194	9	11	26	·
CSc1ccc(/C=C/C(=O)OCC(=O)NC2CCS(=O)(=O)C2)cc1 (stereo unspecified)	4	6	9	7	12	·
CCc1cc2cc(C)cc(C)c2nc1Cl	-3	-2	6	-5	7	·
CC1=CC(=O)C(C(C)C)=C/C1=N/OC(=O)c1cccc([N+](=O)[O-])c1	37	18	43*	-7	47	32*
COc1ccc(N=Cc2nc(-c3ccccc3)oc2OC(=O)c2ccccc2)cc1	40	56	50*	3	43	32*
COc1ccc(Nc2ccc3c(c2)=NC2(CCCCC2)[N+]=3[O-])cc1	37	26	47*	·	36	4
c1ccc(OCCOCCN2CCN(C(c3ccccc3)c3ccccc3)CC2)cc1	29	-21	43*	6	14	-4
COc1cccc2cc(-c3nc4ccccc4o3)c(=O)oc12	26	199	60*	67	30	67*
Cc1[nH]n(-c2ccc([N+](=O)[O-])cc2)c(=O)c1C=NCCc1c(C)[nH]c2ccccc12	21	10	45*	5	8	-15
O=C(c1ccc2c(=O)n3c(nc2c1)CCC3)N1CCN(S(=O)(=O)c2cccc(F)c2)CC1	1	-10	12	3	-15	·
O=C(O)CCS(=O)(=O)c1nc(-c2cccs2)cc(C(F)(F)F)n1	26	11	29	32	26	·

Bioassay records: PubChem BioAssay, several laboratories
